Experimental data taken from PubChem BioAssay AID686978 (National Center for Advancing Translational Sciences (NCATS), 2013).
Hit rate of the full screen: of about 420,000 compounds, about 64,000 (15%) were called active. Not shown: some 27% with an inconclusive outcome. Not all results are given here. Values without a mark were called inactive. The call rests on the fitted dose curve; in most records, active means well fitted inhibition curve with a large enough effect; inconclusive means small, poorly fitted or top-dose-only effect; inactive means flat fitted curve, though single readings scatter.

Assay: qHTS for Inhibitors of human tyrosyl-DNA phosphodiesterase 1 (TDP1): qHTS in cells in absence of CPT; further: nearly all actives have a fitted effect of over 55% in size
Settings: DT40 Tdp1-/- hTDP1 cells, no CPT, ATP luminescence, 48 h; activity change, negative = growth inhibition: at 46.2 µM (top of the series)
Summary of the method: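 Growth of hTDP1-complemented DT40 Tdp1-knockout cells is measured by ATP luminescence after at least 48 hr compound exposure at 37 °C, with DMSO substituting for the 20 nM CPT used in the parallel screen.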
On the % scale 0 is the no-effect control and ±100 the full control effect; potency means the concentration at half of the fitted maximal effect.

Structure (SMILES) | activity change, negative = growth inhibition [%] | Potency
CCN(CC)CCN(C(=O)c1ccc(S(=O)(=O)N2CCOCC2)cc1)c1nc2cc3c(cc2s1)OCCO3 | -7.11 | –
COc1ccc(-c2cc(C(=O)N(C)Cc3ccccc3)c3ccccc3n2)cc1 | – | 14.6 µM (active)
CC(C)(C)C(=O)N1CCC[C@@]1(CO)C(=O)O | -3.05 | –
CCOC(=O)c1ccc(NC(=S)N2CCCC2)cc1 | 0.979 | –
CCCc1nn2c(=O)cc(COC(=O)c3ccc(NC(=O)COc4ccc(F)cc4)cc3)nc2s1 | -22.2 | –
CCCCC[C@@H]1C=C(C(=O)OCC)[C@H](c2ccccc2)N1S(=O)(=O)c1ccc(C)cc1 | – | 10.3 µM (active)
O=C(NCCN1CCOCC1)[C@H](Cc1ccccc1)N1C(=O)c2ccccc2C1=O | -28.8 | –
CC(=O)Nc1c2c(nn1-c1cccc(C)c1)CSC2 | 7.88 | –
OC[C@@H]1O[C@H](n2cnc3c(SCc4ccccc4)ncnc32)[C@H](O)[C@H]1O | – | 11.2 µM (active)
Cc1ccc(Cl)cc1NC(=O)C(C)n1nnc2sc(-c3ccccc3)cc2c1=O (centres undefined) | -17.6 | –
CCOC(=O)C1CCCN(C(=O)c2ccc3c(c2)sc2nc(-c4ccc(CC)cc4)cn23)C1 (centres undefined) | – | 5.17 µM (active)
COc1ccc(NC(=O)CSc2nnc(-c3nnn(-c4ccc(F)cc4)c3C)o2)cc1 | -26.3 | –
CCOC(=O)c1ccc(NC(=O)CC2C(=O)N(c3ccccc3)C(=O)N2Cc2cccs2)cc1 (centres undefined) | – | 20.6 µM (active)
CCOC(=O)N1CCC(N2CCOc3ccc(CN4CCC(O)(c5cccnc5)CC4)cc3C2)CC1 | -21.8 | –
COC(=O)C1=NN(c2ccccc2)C2C(=O)N(c3ccccc3OC)C(=O)C12 (centres undefined) | 0.0774 | –
Cn1cccc1C(C#N)c1ccccc1C#N (centres undefined) | -0.548 | –
CCOC(=O)c1c(N)nn(C(=O)c2ccccc2)c1-c1ccccc1 | 8.93 | –
O=C(O)Cc1ccc(NCc2ccccc2Cl)cc1 | 10.5 | –
Nc1cc(C(F)(F)F)ccc1N1CCOCC1 | -12.3 | –
CN(C)c1ccc(CNC23CN4CN(CN(C4)C2)C3)cc1 | – | 18.4 µM (active)
CC[C@]12c3[nH]c4cc(CCC(=O)N(C)C)ccc4c3CCN1C(=O)[C@@H](CC(=O)NCCCN(C)C)C[C@@H]2C(=O)N1CCN(C(=O)c2ccco2)CC1 | -4.3 | –
CCCCCCCNc1nc(Cl)nc(NCCO)n1 | -13.2 | –
O=C(O)c1ccc(NC(=O)C2CCCCC2)cc1 | -7.37 | –
CO[C@]1(NC(=O)CSC(F)F)C(=O)N2C(C(=O)O)=C(CSc3nnnn3CCO)CO[C@H]21 | -3.78 | –
CCOc1ccc(CCNC(=O)c2cc3c(=O)n(C)c4ccccc4c3n2C)cc1 | – | 14.6 µM (active)
CCN(CC(=O)Nc1ccc(OC)cc1)C(=O)c1ccc(=O)n(Cc2ccccc2)n1 | -9.51 | –
C=CCOc1ccc(/C=C/C(=O)OCC(=O)NCC2CCCO2)cc1 (centres undefined) | 2.03 | –
NC(=O)C1(N2CCCC2)CCN(Cc2ccccc2)CC1 | 1.08 | –
Cc1ccccc1Cn1c(=O)[nH]c2ccccc21 | -22.8 | –
